Experimental findings from ChEMBL document CHEMBL4513216, “Probing the Open Global Health Chemical Diversity Library for Multistage-Active Starting Points for Next-Generation Antimalarials” (ACS Infect Dis, 2020) are described below.

The campaign covered roughly 65,000 compounds. About 2,100 (3.2%) showed an effect of 50% or more. The median lay at about -52%. Only a selection was taken, and strong results are over-represented in it overall.

The assay has as its system Plasmodium falciparum. Briefly: Screen against P. falciparum Asexual Blood Stage (ABS), at 5uM. The following applies: tested at 5 uM. It is filed as functional, Dd2.
With `CN(C)C(=O)c1cnc2n1CCN(Cc1ccc3c(c1)OCO3)C2`, the INHIBITION was 24.3%.

Consider `c1c(CN2CCCC2)nc2n1CCN(C1CCOCC1)C2`, for which the INHIBITION was found to be -103%.

Consider `Cc1[nH]c2ccc(Cl)cc2c1CCNc1ncnc2c1CCNC2`, for which the INHIBITION came out at 52%.

Take `Cc1ccc(Nc2nccc(C3CCN(C(=O)CN)C3)n2)nc1` (centres undefined): the INHIBITION is recorded as -205%.

For `Cn1c(CN2CCCCCC2)cc(=O)c(O)c1CN1CCCC1`, the INHIBITION came out at 60.2%.

On to `COc1ccccc1CN1C[C@@H]2COC[C@]2(COCc2ccncc2)C1`, for which the INHIBITION is 55.3%.

On to `CN1CCN(Cc2ccccc2CNC(=O)c2ccc(Br)cc2)CC1`, for which the INHIBITION is 46.2%.

Consider `Cc1ccc2c(c1)C(NCc1ccccn1)CC2` (centres undefined), for which the INHIBITION turned out to be 37.5%.

Take `COc1cc(-c2cccc3c2OC(CN)C3)cc(OC)c1OC` (centres undefined): the INHIBITION was 46.9%.

`CCOCC(=O)NCc1cc(Br)ccc1OC(F)F`: the INHIBITION is reported as -119%.

As to `COc1cc(CNCc2ccnc(N3CCOCC3)c2)cc(OC)c1`, the INHIBITION was -50.4%.

Consider `COC(=O)CCN1CCCC1c1cccc2c1OCCO2` (centres undefined), for which the INHIBITION was -42.1%.

In the case of `CN(C)CC(=O)N1CCC2(CCN(Cc3cccc(F)c3)CC2)C1`, the INHIBITION amounted to 36.4%.

In the case of `Cc1ncc(CNC(=O)CCOc2ccccc2)c(C2CCCN2C)n1` (centres undefined), the INHIBITION was -57%.

On to `Cc1nn(C)c(C)c1C1CCCN1C(=O)c1ccc2nnc(C)n2c1` (centres undefined), for which the INHIBITION was -60.9%.

In the case of `CN1CCC(Oc2ccc(NC(=O)c3ccccc3Br)cc2)CC1`, the INHIBITION was -76%.

Regarding `CC(CNC(=O)c1ccc(Cl)cc1F)N1CCN(C)CC1` (centres undefined), the INHIBITION was 64.1%.

In the case of `CCc1c(C)nc2cc(C3CCN(Cc4ccccc4F)C3)nn2c1O` (centres undefined), the INHIBITION came out at 51.6%.

Regarding `COC1CCCN(Cc2cc(O)c3cc(C)cc(C)c3n2)C1` (centres undefined), the INHIBITION came to -88.5%.

In the case of `Cc1noc(-c2ccnc(Oc3ccc(CN4CCCC4)cc3F)c2)n1`, the INHIBITION is listed as -38.8%.

Turning to `Cc1ccc(S(=O)(=O)N2CCc3nc(C4CCNCC4)ncc3C2)cc1`, the INHIBITION turned out to be -51.4%.

Take `CN(C)C(CNS(=O)(=O)c1ccc(F)cc1F)c1cccn1C` (centres undefined): the INHIBITION is on record as 31.8%.

On to `Cc1ccccc1SCC(=O)NS(=O)(=O)c1ccc2c(c1)OCCO2`, for which the INHIBITION is -14.4%.

Take `CCCNCc1cn(C)nc1-c1cccnc1`: the INHIBITION is -21.6%.

With `O=C(C1CCOC1)N1CC2(CCN(c3ccccc3)C2)C1` (centres undefined), the INHIBITION is -3.52%.

`COCCC(=O)N1CC2(CCN(Cc3ccccc3Cl)CC2)C1`: the INHIBITION is given as 0.294%.

In the case of `COc1ccccc1Cc1nnc(SCCS(C)(=O)=O)o1`, the INHIBITION was -75.9%.

On to `COc1c(CNC2CCc3cc(F)ccc32)c(C)nn1C` (centres undefined), for which the INHIBITION was found to be 28.1%.

As to `c1cc(CN2C[C@@H]3OCCN(CC4CC4)[C@@H]3C2)n[nH]1`, the INHIBITION is on record as 7.58%.

Consider `CCN(C)C[C@@H]1CN(S(=O)(=O)c2ccc(C#N)cc2)C[C@@H]1CO`, for which the INHIBITION is reported as 15.5%.

In the case of `N[C@H]1CCCN(S(=O)(=O)c2ccc(C(=O)NCC(F)F)cc2)C1`, the INHIBITION is -117%.

For `O=S(=O)(C1CC1)N1CCn2cc(CNc3ccccn3)nc2C1`, the INHIBITION was -76%.

`Cc1noc(C)c1CN1CCO[C@H]2CN(Cc3ccc(F)cc3)C[C@H]21`: the INHIBITION was determined as 55.3%.

Turning to `Cc1nc(CN2CCCC(N(C)CCCc3ccccc3)C2)no1` (centres undefined), the INHIBITION is -0.463%.

Turning to `Cc1ccc(CN2CCN(C(=O)c3ccc(CO)cc3)C(C)C2=O)cc1` (centres undefined), the INHIBITION is listed as -121%.

As for `Cc1cc(N(Cc2cccs2)C2CC2)n2nc(C(F)(F)F)nc2n1`, the INHIBITION is 67.3%.

Take `COc1c(CNCc2ccnc(N3CCCC3)c2)c(C)nn1C`: the INHIBITION is -64.4%.

As to `CC(C)CNc1cc(-c2c[nH]nc2C2CCN(C(=O)C3CC3)C2)ccn1` (centres undefined), the INHIBITION was found to be 84.6%.

On to `CN1CCC2(Cc3ccccc3CN(C(=O)Cc3cccc(Cl)c3)C2)C1` (centres undefined), for which the INHIBITION is on record as 54.8%.

`CCC(=O)N1CCCN(Cn2nc(C)c(Br)c2C)CC1`: the INHIBITION is given as -101%.

Regarding `OCCC1CN(c2nc(-c3cccnc3)nc3c2CCNCC3)CCO1` (centres undefined), the INHIBITION is -121%.

For the molecule `Cc1ccc(CN(Cc2ccccn2)C2CC(C)(C)NC(C)(C)C2)s1`, the INHIBITION was 69.8%.

As for `CC(=O)c1ccc(OCC(=O)NS(=O)(=O)c2ccc(C)s2)cc1`, the INHIBITION is -93.5%.

With `CN1CCC(N(C)C[C@H]2CC[C@@H](Cc3cccc(O)c3)O2)CC1`, the INHIBITION is on record as 57.5%.

Consider `Cc1ccc(S(=O)(=O)N2CCCCC(N3CCN(C)CC3)C2)cc1F` (centres undefined), for which the INHIBITION amounted to 39.6%.

With `CS(=O)(=O)N1CCC(c2ccncn2)CC1`, the INHIBITION is reported as -94.7%.

Turning to `Cn1cc(CN2CCCCC2c2ccc(-c3cccc(F)c3)nc2)cn1` (centres undefined), the INHIBITION is 2.27%.

With `O=c1[nH][nH]c2cn(-c3ccc(Cl)cc3)c(=O)n12`, the INHIBITION is recorded as -27.8%.

With `COCCOCC1(CNCc2cccc(OC)c2)C[C@@H](O)[C@@H](O)C1` (some centres undefined), the INHIBITION was -11.2%.

Turning to `c1cnnc(NCC2CN(Cc3ccon3)CCO2)c1` (centres undefined), the INHIBITION is on record as -114%.

Take `Cc1cc(C(=O)N2CCN(c3nc4c(C(C)C)cccc4s3)CC2)on1`: the INHIBITION is 35.8%.

In the case of `CN1CCC2(CCCN(S(=O)(=O)c3ccc(-c4cnco4)s3)C2)C1` (centres undefined), the INHIBITION is on record as 52.1%.

As to `CCc1c(C)sc2c1c(N)nc(=O)n2CCN(C)C`, the INHIBITION is reported as 17.4%.

As to `COc1c(CNC2CCSc3ccc(F)cc32)c(C)nn1C` (centres undefined), the INHIBITION is on record as -115%.
